Sfp inh: Sfp phosphopantetheinyl transferase inhibition; AID 1490; Biochemical Sfp PPTase activity, qHTS; Potency, µM, for the others: largest response in the series, negative = inhibition, actives largely listed as inhibitors; actives 3.5% (n = 310,000); Q9F4F7;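 also: the enzyme is Sfp with the accession as filed and its product quenches rhodamine fluorescence; 0% = enzyme reaction without inhibitor and -100% = no enzyme wells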
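Reaction rates are the 30-min fluorescence difference (ex 525, em 598 nm) in wells containing 15 nM Sfp, 5 uM rhodamine-CoA and 12.5 uM BHQ-2-YbbR at pH 7.6 with 10 mM MgCl2.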
G9a block: inhibitors of human histone lysine methyltransferase G9a | Q96KQ7 | G9a H3K9 monomethylation, AlphaScreen, 2 h | Potency, µM (titrated, usually from 102 µM), inactives show top-dose activity, negative = inhibition, hits mostly inhibitors | actives 8.8% (n = 350,000) | AID 504332; also: % is scaled to controls: 0 for no effect and ±100 for the full control effect; nearly all actives have a fitted effect of over 75% in size
Target sequence (Q96KQ7 913-1193 limits assumed): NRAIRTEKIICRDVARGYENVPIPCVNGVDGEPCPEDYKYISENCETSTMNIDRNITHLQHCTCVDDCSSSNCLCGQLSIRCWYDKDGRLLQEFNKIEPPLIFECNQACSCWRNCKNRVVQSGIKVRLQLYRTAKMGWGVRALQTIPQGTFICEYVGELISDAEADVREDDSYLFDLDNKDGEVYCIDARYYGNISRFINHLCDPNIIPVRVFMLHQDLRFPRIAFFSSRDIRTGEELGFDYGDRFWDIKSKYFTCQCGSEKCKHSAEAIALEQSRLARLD
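G9a (20 nM) preincubated 15 min RT with compounds, then 500 nM biotinylated H3K9 peptide and 20 uM SAM added; 2 h RT reaction. Monomethyl-H3K9 product detected by AlphaScreen with anti-H3K9me1 antibody, streptavidin donor and anti-rabbit IgG acceptor beads.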
JMJD2A Tudor: inhibitors of human JMJD2A Tudor domain. actives 4.4% (n = 390,000). AlphaScreen JMJD2A-Tudor / H3K4me3 peptide binding. AID 504339. Potency, µM (titrated, usually from 114 µM), without a hit: top-dose activity change, negative = inhibition, hits mostly inhibitors; also: % is scaled to controls: 0 for no effect and ±100 for the full control effect; nearly all actives have a fitted effect of over 50% in size
BAZ2B inh: BAZ2B (human) inhibition | Potency, µM (titrated, usually from 114 µM), without a hit: top-dose activity change, negative = inhibition, usual class: inhibitors | AID 504333 | actives 4.4% (n = 360,000) | Q9UIF8 | AlphaScreen BAZ2B-H3K14Ac peptide displacement; also: % is scaled to controls: 0 for no effect and ±100 for the full control effect; nearly all actives have a fitted effect of over 60% in size
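AlphaScreen luminescence quantifies BAZ2B engagement of H3K14Ac peptide; the protein and biotinylated peptide are both at 50 nM final, buffer PBS pH 7.4 with 0.01% Tween-20, all steps at room temperature.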
HP1b chromo inh: inhibitors of HP1-beta chromodomain binding to methylated histone tails. AID 540317. AlphaScreen HP1-beta / biotin-H3K9me3 peptide binding. P83916. Potency, µM (series often up to 114 µM), without a hit: at the highest dose activity change, negative = inhibition, usual class: inhibitors. actives 0.56% (n = 390,000); also: nearly all actives have a fitted effect of over 70% in size
Target sequence (P83916 whole entry, looked up): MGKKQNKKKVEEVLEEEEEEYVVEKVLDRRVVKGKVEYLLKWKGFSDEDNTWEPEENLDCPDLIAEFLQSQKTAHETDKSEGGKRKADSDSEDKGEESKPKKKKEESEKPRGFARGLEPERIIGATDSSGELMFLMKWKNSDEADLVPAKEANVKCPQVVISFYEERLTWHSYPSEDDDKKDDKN
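Compound inhibition of the preformed complex between 50 nM HP1-beta and 50 nM biotinylated H3K9me3 peptide was read by AlphaScreen. Buffer was PBS pH 7.4 with 0.01% Tween-20. Incubations ran 30 min at room temperature, with 10 ug/mL donor/acceptor beads.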
L3MBTL1 inh: blocks human L3MBTL1; Q9Y468; AlphaScreen L3MBTL1–H3K9me1 peptide binding; Potency, µM (series often up to 57.1 µM), for inactives: top-dose activity, negative = inhibition, usual class: inhibitors; actives 0.66% (n = 230,000); AID 485360; also: % is scaled to controls: 0 for no effect and ±100 for the full control effect; nearly all actives have a fitted effect of over 60% in size
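Read-out is AlphaScreen signal from streptavidin donor and nickel chelate acceptor beads (10 ug/mL final each) bridging L3MBTL1 (50 nM) and biotinylated K9-monomethylated H3(1-15) peptide (75 nM), after 30 min compound exposure at room temperature.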
Starred values were filed as active, the others as inactive; ? = inconclusive; . = no result shown; ! = not active in a repeat; [ ] = dose if it differs, or a comment. A selection: hits, their analogues and other compounds. The true share with any hit is near 12%. Calls follow the shape of the dose curve; as a rule, active = well fitted curve in the direction sought with a large enough effect; inconclusive = small, poorly fitted or top-dose-only effect, or another doubt; inactive = no such curve, though single readings can be large; an effect the other way counts as inactive or inconclusive. Potency is read from the fitted curve at half-maximal effect.

SMILES | Sfp inh | G9a block | JMJD2A Tudor | BAZ2B inh | HP1b chromo inh | L3MBTL1 inh
CC(C)c1ccc(Nc2nnns2)cc1 | 20µM* | 10µM* | ? | -13% | ? | .
O=C(Nc1ccc(-n2nncc2-c2ccco2)cc1)c1cccc(F)c1 | ? | 45µM* | -35% | ? | -22% | -10%
Cc1cc(C)c2nc(SCC(=O)N3CC(=O)Nc4ccccc43)c(C#N)cc2c1 | -13% | 10µM* | -2%[57.1 µM] | -3% | 46% | -7%
O=C(NCc1ccccn1)C(=O)Nc1ccccc1 | 4% | -3% | -18% | 1% | 32% | 10%
O=C(Cc1csc(-c2cccc(Cl)c2)n1)Nc1cccc(S(=O)(=O)NC2=NCCC2)c1 | . | 14µM* | -24% | 0% | 16% | 4%
O=C(CSc1nc2ccccc2c(=O)[nH]1)c1ccc(O)cc1O | -12% | ? | -8% | 2% | 15% | 7%
O=C(NCC1CC1)c1ccc(Nc2nc3ccc(Br)cc3[nH]2)cc1 | 32µM* | ? | 20µM* | -32% | ? | -9%
O=C(Nc1sc2c(c1C(=O)O)CCC2)c1ccccc1 | 3% | ? | ? | 79µM* | -22% | .
COc1ccc(-c2cn3cccnc3n2)cc1NC(=O)Nc1ccc(Cl)cc1 | . | 7%[59 µM] | -2% | -5% | 9%[57 µM] | .
CCn1c(-c2ccco2)n[nH]c1=S | -13% | 3.5µM* | -2%[11.4 µM] | 3% | -22% | 9%
Cc1cc(C)c(NC(=O)Cn2nnc(C(=O)NCc3ccc4c(c3)OCO4)c2N)c(C)c1 | -1% | 17%[59 µM] | 56µM* | -16% | 15% | .
Cc1cc(C)c2c(c1)NC(C(=O)O)C1CC=CC21 (stereo unspecified) | 89µM* | . | 13µM* | 11µM* | 20µM* | 5µM*
O=C(NCCOC12CC3CC(CC(C3)C1)C2)c1cccc(Br)c1 | 7% | 47%[59 µM] | 20% | 10%[57.1 µM] | 38% | 5%
Cc1cccc(CNc2ccnc(-c3ccc(N(C)C)cc3)n2)c1 | 40µM* | . | . | . | . | .
CCCCNC(=O)c1nn2c(C(F)(F)F)cc(-c3ccc(OC)cc3)nc2c1Br | 14% | 0%[59 µM] | 35µM* | 0% | 23% | 8%
CCCCn1c(N)c(N(CC)C(=O)c2c(C)noc2C)c(=O)[nH]c1=O | . | . | -1% | . | 9%[57 µM] | -7%
O=C(NC1CCCCC1)c1cnn2c1NC(=C1CC1)C=C2C(F)F | . | . | . | . | 21% | .
CCCC[C@@H]1C[C@H]1C(NC(=O)c1cccs1)c1ccc(C(F)(F)F)cc1 (stereo partly specified) | 27% | . | . | . | . | .
CN1CCN(S(=O)(=O)c2cccc(C(=O)N(C)CC(=O)Nc3ccc(Cl)c(Cl)c3)c2)CC1 | . | . | -13% | . | 23% | .
CC(C)c1cccc2nc3c(c(C(C)(C)C)c12)Cn1c-3cccc1=O | 1% | . | . | . | . | .
CCOC(=O)C(CC(=O)O)NCc1ccco1 (stereo unspecified) | ? | 40µM* | 18µM* | -5% | 4% | 8%
CCOC(=O)CCN1C(=O)[C@H]2[C@H]3[C@H](O)[C@H](O)C/C(=N/OCc4ccccc4)[C@H]3CC[C@@H]2C1=O | 16% | . | . | . | . | .
CN(C)c1ccc(/C=C2\SC(=O)N(CCc3nnc(N)s3)C2=O)cc1 | 3% | 18%[12.7 µM] | -7% | -32% | 19% | .
Cc1ccc(C)c(OC(=O)CSc2nnc(-c3cccs3)o2)c1 | . | -32%[59 µM] | -16% | -3% | 3% | .
Cc1cc(C)cc(-n2c(SCC(N)=O)nc3c(oc4ccccc43)c2=O)c1 | . | -1%[59 µM] | -4% | -14% | 34% | .
SMILES | Sfp inh | G9a block | JMJD2A Tudor | BAZ2B inh | HP1b chromo inh | L3MBTL1 inh
Cn1c(N)c(C(=O)CSc2nnc(NC3CCCCC3)s2)c(=O)n(C)c1=O | . | 50µM* | 4% | 1% | 18% | 2%
COc1cc(C(=O)Nc2ccc(OCc3cc(=O)n4cccc(C)c4n3)cc2)cc(OC)c1OC | . | 6%[59 µM] | -25% | 2% | 51%[57 µM] | .
CC1(c2ccc(O)cc2)NC(=O)N(c2ccccc2)N1 (stereo unspecified) | 14% | -6% | -3% | -4% | 23% | -11%
COc1ccc(/C=N\Nc2ccc([N+](=O)[O-])cc2[N+](=O)[O-])c(C(=O)O)c1OC | 79µM* | 25µM* | 50µM* | -38% | ? | -24%
CCOc1ccc(N=C2NC(=O)S/C2=C\c2ccc(OC)cc2)cc1 | 10% | ? | 28µM* | ? | 0% | .
CC(=O)N1c2ccccc2C2(O)N=C(C)SC12 (stereo unspecified) | -95% | 1.4µM* | 5.6µM* | ? | ? | -6%
CCOC(=O)CSc1nc(C2CC2)nc2ccccc12 | 89µM* | 11%[12.7 µM] | 9% | 75% | 24% | 42%
CCOC(=O)c1ccc(N=c2sc(C(=O)OC)cc(=O)n2CCCN2CCOCC2)cc1 | -14% | 50µM* | ? | 50µM* | -8% | .
CCOc1ccc(Cc2nnc(SCC(=O)Nc3ccc(OC)cc3)n(N)c2=O)cc1 | . | 4% | -16% | -1% | 24% | 9%
COc1cc(C2C3=C(CC(C)(C)CC3=O)N(C)C3=C2C(=O)CC(C)(C)C3)cc(Br)c1O | -4% | 71µM* | -10% | 12% | 49% | 1%
CN1CCC(=O)N(CCOc2ccccc2)CC1 | -20% | 28µM* | ? | ? | 29% | -2%
COc1ccc(-n2cc(CNCC3CCOCC3)c(-c3cccc(F)c3)n2)cc1 | 8% | -3% | -5% | -9% | 61% | -13%
O=C(/C(=C/O)N=Nc1ccccc1Cl)c1ccccc1 | 3% | 40µM* | -26%[11.4 µM] | 13µM* | 32µM* | ?
CCOC(=O)c1[nH]nc(-c2cc(CC)c(O)cc2O)c1-c1cscn1 | -12% | . | 89µM* | ? | 26% | -6%
Cc1ccc(NC(=O)CCN2C(=O)NC(C)(C)C2=O)cc1F | . | ? | 0% | 9% | 23% | 9%
CCOc1ccccc1N(C)C(=O)c1nn(-c2ccc(OC)cc2OC)c(=O)c2ccccc12 | 10% | -11%[59 µM] | -15% | -27% | 32% | .
CCOC(=O)c1c(C)c(C(=O)N2CCN(C(=O)c3ccco3)CC2)c(C)n1C | 4% | -49%[59 µM] | -14% | -36% | 2% | -14%
O=C(CNCC1CCCCC1)Nc1ccc(N2CCCCC2)cc1 | ? | 22µM* | . | 28µM* | . | ?
N#Cc1cccc(-c2nccc(-n3ccnc3)n2)c1 | 50µM* | ? | . | . | . | .
Cc1ccc(Nc2nnc(SCC(=O)Nc3cccc(S(=O)(=O)NC4=NCCCCC4)c3)s2)c(C)c1 | -17% | 40µM* | -26% | -25% | 5% | 1%
CCC(=O)N1CCc2cc(Br)cc(S(=O)(=O)CCC(=O)NCCc3cccc(C)c3)c21 | . | -7%[59 µM] | -9% | 0% | 6% | .
COc1ccc(NC(=O)COCc2cc(-c3ccco3)on2)cc1Cl | . | -33%[59 µM] | -5% | -38% | -7% | .
CCn1c(SCc2nc3ccccc3s2)nnc1-c1cccs1 | 2% | 2%[12.7 µM] | -13% | 8% | 26% | 2%
Cc1cc(C)c(N)c(C(=O)O)c1 | 19% | -2%[12.7 µM] | -11% | 0% | 41% | .

Screening results: PubChem, National Center for Advancing Translational Sciences (NCATS)
